In PubChem BioAssay (Tox21) one finds Potency and outcome data, which are given here for ten compounds.

Where “and” joins values, the source holds several entries; their conditions need not be identical. Identical values can stand only once. Values without a mark were called inactive. Results filed as inconclusive are left out. Calls of active or inactive are those of the source. Unless noted, calls follow the shape of the dose curve; as a rule, active = well fitted curve in the direction sought with a large enough effect in the repeat runs; inconclusive = weak or mixed curves; inactive = no such curve, though single readings can be large; an effect the other way counts as inactive or inconclusive.

Experiment [1] can be described thus: qHTS assay for small molecule agonists of the p53 signaling pathway (AID 651631; calls by dose curve; also: nearly all actives have a fitted effect of over 15% in size; also: potency is read from the fitted curve at half-maximal effect). In short, it runs like this: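 We treat p53RE-bla HCT-116 cells with compounds for 16 h at 37 °C, add LiveBLAzer B/G FRET substrate for 2 h at room temperature, and measure fluorescence intensity.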
For orientation: qHTS replaces the single test concentration by a dilution series.

Experiment [2] is described as follows: qHTS assay for small molecule agonists of the p53 signaling pathway - cell viability (AID 651633; calls by dose curve;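 also: p53RE-bla HCT reporter cells with a stable beta-lactamase p53 reporter; nearly all actives have a fitted effect of over 30% in size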). In short, it runs like this: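 Viability counter-read: CellTiter-Glo luminescence (30 min, room temperature) in the same p53RE-bla plates. These plates had been exposed to compounds for 16 h at 37 C.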
A short description of experiment [3]: qHTS assay for small molecule disruptors of the mitochondrial membrane potential - cell viability (AID 720634; calls by dose curve;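 also: human HepG2 liver cancer cells; nearly all actives have a fitted effect of over 20% in size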). An outline of the steps: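 HepG2, 1 hr compound, 37 C. ATP luminescence via CellTiter-Glo, 30 min RT, same well as m-MPI.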
Experiment [4] in a line: qHTS assay for small molecule disruptors of the mitochondrial membrane potential (AID 720635). Also: potency is read from the fitted curve at half-maximal effect. In short, it runs like this: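 Mitochondrial membrane potential tracked with Mito-MPS dye, red aggregates (ex 540/em 590 nm) against green monomers (ex 490/em 535 nm). Compound treatment 1 hr at 37C, dye 30 min in HepG2.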
Experiment [5] in a line: qHTS assay to test for compound auto fluorescence at 535 nm (green) in HepG2 cells (AID 720675).
Experiment [6] can be described thus: qHTS assay to test for compound auto fluorescence at 460 nm (blue) in HEK293 cells (AID 720678). In short, it runs like this:
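Blue read-out at excitation 405 nm and emission 460 nm follows overnight compound exposure of HEK293 cells at 37C in 5% CO2. Activity is given as auto fluorescence equivalency to triamterene.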

Experiment [7] is described as follows: qHTS assay to test for compound auto fluorescence at 590 nm (red) in HEK293 cells (AID 720679). An outline of the steps: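 Red channel, Ex/Em 540/590nm; signal expressed as equivalency to Rose Bengal sodium. HEK293, 2,000 cells/well, 10% dialyzed FBS; 23 nL compound pinned after 4-5 hr attachment; overnight 37C/5% CO2 before reading.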
The nature of experiment [8]: qHTS assay to test for compound auto fluorescence at 535 nm (green) in HEK293 cells (AID 720680).
Experiment [9] can be described thus: qHTS assay to test for compound auto fluorescence at 460 nm (blue) in HEK293 cell free culture (AID 720681). An outline of the steps: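 Blue fluorescence (Ex 405/Em 460 nm, triamterene-equivalent) was read immediately after pin transfer of compound or DMSO into medium (DMEM, 10% FBS) without cells.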
The nature of experiment [10]: qHTS assay to test for compound auto fluorescence at 535 nm (green) in HEK293 cell free culture (AID 720682). An outline of the steps: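 Green-channel intensity (Ex/Em 485/535 nm) was recorded from compound-treated wells containing only DMEM with 10% FBS. Fluorescein provided the equivalency standard.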
Experiment [11] in a line: qHTS assay to test for compound auto fluorescence at 590 nm (red) in HEK293 cell free culture (AID 720683). In short, it runs like this:
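Red-channel autofluorescence of compounds in culture medium (DMEM, 10% FBS), no cells, measured at 540/590 nm. Rose Bengal sodium is the reference fluorophore for equivalence.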

A short description of experiment [12]: qHTS assay to test for compound auto fluorescence at 590 nm (red) in HepG2 cell free culture (AID 720684). An outline of the steps:
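Plate contents were MEM with 10% FBS plus test compound or DMSO, no cells. Fluorescence was recorded with 540 nm excitation and 590 nm emission.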

The nature of experiment [13]: qHTS assay to test for compound auto fluorescence at 460 nm (blue) in HepG2 cell free culture (AID 720685). In short, it runs like this:
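Compound (23 nL) or DMSO pinned into cell-free MEM with 10% FBS; blue fluorescence read at 405/460 nm excitation/emission, expressed as auto-fluorescence equivalency to triamterene.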

Experiment [14] in a line: qHTS assay to test for compound auto fluorescence at 535 nm (green) in HepG2 cell free culture (AID 720686).
Experiment [15] can be described thus: qHTS assay to test for compound auto fluorescence at 460 nm (blue) in HepG2 cells (AID 720687). An outline of the steps:
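Blue-channel autofluorescence (Ex/Em 405/460 nm, triamterene-equivalent) was measured after 1 hr compound exposure at 37 C, 5% CO2. Cells were HepG2, plated overnight at 37 C in MEM plus 10% FBS.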

Experiment [16] concerns the target Glucocorticoid receptor (Homo sapiens) (UniProt P04150). The experiment can be described thus: qHTS assay to identify small molecule agonists of the glucocorticoid receptor (GR) signaling pathway (AID 720691; active = well fitted activation curve with a large enough effect in the signal ratio in the repeat runs, not every such curve was filed as active; the % refers to the signal ratio). As to conditions: GR-bla HeLa, beta-lactamase reporter ratio, 18 h; activation: at 62.4 µM (top of the series). An outline of the steps:
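qHTS in GR-bla HeLa cells: 4 h settling at 37 C/5% CO2, 18 h compound incubation at 37 C, 2 h LiveBLAzer B/G FRET substrate at room temperature, fluorescence intensity measured.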

A short description of experiment [17]: qHTS assay to test for compound auto fluorescence at 590 nm (red) in HepG2 cells (AID 720674). In short, it runs like this: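 Red autofluorescence (Ex/Em 540/590 nm, Rose Bengal sodium equivalents) was measured in HepG2 cells, 2,000 per well in MEM plus 10% FBS, plated overnight at 37 C. Readings were taken 1 hr after adding 23 nL compound or DMSO, at 37 C and 5% CO2.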

Experiment [18] can be described thus: qHTS assay for small molecules that induce genotoxicity in human embryonic kidney cells expressing luciferase-tagged ATAD5 - cell viability (AID 651634; calls by dose curve; also: nearly all actives have a fitted effect of over 25% in size). In short, it runs like this:
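Viability read: CellTiter-Fluor fluorescence, 30 min at 37C. Cells: HEK293T, luciferase-tagged ATAD5. Exposure: 15.5 hr, 37C, 5% CO2, compound or DMSO vehicle.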

Experiment [19] can be described thus: qHTS assay for small molecules that induce genotoxicity in human embryonic kidney cells expressing luciferase-tagged ATAD5 (AID 651632). Also: nearly all actives have a fitted effect of over 15% in size. In short, it runs like this:
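Luminescent reporter readout, HEK293T ATAD5-luc line: 16 hr drug exposure (37C, 5% CO2) followed by Amplite, 30 min RT.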

Experiment [20] addresses Glucocorticoid receptor (Homo sapiens) (UniProt P04150). The experiment can be described thus: qHTS assay to identify small molecule antagonists of the glucocorticoid receptor (GR) signaling pathway (AID 720692; active = well fitted inhibition curve with a large enough effect in the signal ratio in the repeat runs, not every such curve was filed as active; the % refers to the signal ratio). An outline of the steps: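 Inhibition of glucocorticoid signalling is measured in HeLa cells with a GRE-controlled beta-lactamase reporter; cells are co-treated with compound and 5 nM dexamethasone (final) for 18 h before FRET substrate readout.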

Chain of Glucocorticoid receptor (Homo sapiens) (P04150 whole entry, looked up): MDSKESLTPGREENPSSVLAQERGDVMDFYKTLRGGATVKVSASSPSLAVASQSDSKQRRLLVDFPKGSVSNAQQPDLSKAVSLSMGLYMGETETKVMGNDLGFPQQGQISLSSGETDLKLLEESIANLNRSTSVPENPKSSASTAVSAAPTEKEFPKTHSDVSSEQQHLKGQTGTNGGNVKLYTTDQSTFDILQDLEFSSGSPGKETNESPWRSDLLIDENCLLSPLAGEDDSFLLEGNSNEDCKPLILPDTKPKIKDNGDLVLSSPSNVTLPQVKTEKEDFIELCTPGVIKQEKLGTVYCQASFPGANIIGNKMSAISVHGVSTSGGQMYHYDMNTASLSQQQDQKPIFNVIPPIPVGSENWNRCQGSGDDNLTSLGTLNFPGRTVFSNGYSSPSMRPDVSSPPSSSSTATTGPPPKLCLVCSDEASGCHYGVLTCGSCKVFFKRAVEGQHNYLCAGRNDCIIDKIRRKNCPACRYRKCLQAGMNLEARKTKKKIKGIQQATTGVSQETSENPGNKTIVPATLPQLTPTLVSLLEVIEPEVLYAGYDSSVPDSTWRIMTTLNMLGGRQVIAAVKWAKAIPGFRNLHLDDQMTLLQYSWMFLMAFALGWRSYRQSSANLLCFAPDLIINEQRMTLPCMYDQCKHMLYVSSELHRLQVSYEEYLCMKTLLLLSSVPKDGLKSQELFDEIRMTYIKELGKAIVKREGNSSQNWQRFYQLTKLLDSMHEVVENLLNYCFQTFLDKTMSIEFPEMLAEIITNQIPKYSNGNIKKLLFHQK

As for `CCCSc1ccc2nc(NC(=O)OC)[nH]c2c1`, the Potency was 320 nM (active) and 306 nM (active) in experiment [1]; 4.52 µM (active) and 12.2 µM (active) in [4]. Besides, the Potency result in [2], in experiment [3] and in experiment [16] was “inactive” throughout. In addition, the call in experiment [5], in [6], in experiment [7], in [8], in experiment [9] and in experiment [10] was inactive. In addition, the call in experiment [11], in experiment [12], in [13], in experiment [14] and in [15] was inactive.
Take `CCCCCCCCCCCCS`: the Potency entry in [1], in experiment [2], in [3] and in [4] was “inactive” each time. Also, the call in experiment [17], in experiment [5], in experiment [6], in experiment [7], in [8] and in experiment [10] was inactive. For the same compound, the call in experiment [11], in experiment [12], in [13], in experiment [14] and in experiment [15] was inactive.
In the case of `Cc1cc(C)c(C)cc1C`, the Potency result in experiment [1], in experiment [2] and in experiment [18] was “inactive” in each case. Also, the outcome in experiment [17], in [5], in experiment [6], in experiment [7], in experiment [8] and in [9] was inactive. Further, the compound was classed as inactive in [10], in experiment [11], in experiment [12], in [14] and in experiment [15].
Take `CC1CCC(C(C)C)C(O)C1` (stereo not drawn): the call in experiment [19], in [17], in [5], in experiment [6], in [7] and in experiment [8] was inactive. For the same compound, the outcome in experiment [9], in experiment [10], in experiment [12], in [14] and in experiment [15] was inactive. Besides, the Potency result in experiment [2], in experiment [18], in experiment [3] and in experiment [4] was “inactive” in each case.
For `OCc1cccnc1`, the Potency result in [18] and in experiment [3] was “inactive” throughout. The result in [5], in experiment [6], in [7], in [8], in [9] and in [10] was inactive. For the same compound, the outcome in experiment [12], in experiment [14] and in experiment [15] was inactive.
As for `CN(C)CCOCCN(C)C`, the Potency entry in experiment [1], in experiment [2], in experiment [3], in experiment [16] and in experiment [20] was “inactive” throughout. Moreover, the compound was called inactive in experiment [5], in experiment [6], in experiment [7], in [8], in experiment [9] and in [10]. Also, the compound was called inactive in experiment [12], in experiment [13], in [14] and in experiment [15].
As to `CC(=O)CC(=O)Nc1ccccc1`, the Potency result in experiment [2], in [18], in experiment [3], in [4], in experiment [16] and in experiment [20] was “inactive” throughout. Moreover, the result in experiment [17], in experiment [5], in [6], in [7], in experiment [8] and in experiment [9] was inactive. Moreover, the result in [10], in experiment [11], in experiment [12], in [13], in experiment [14] and in experiment [15] was inactive.
Turning to `O=C(O)[C@H](O)[C@@H](O)[C@H](O)[C@H](O)CO`, the call in experiment [19], in experiment [5], in experiment [6], in experiment [7], in experiment [10] and in experiment [12] was inactive. For the same compound, the call in experiment [13], in [14] and in experiment [15] was inactive. The Potency result in experiment [3] and in experiment [4] was “inactive” each time.
Take `CC(=O)Nc1ccccc1`: the Potency entry in experiment [2], in [3], in experiment [16] and in experiment [20] was “inactive” in each case. Further, the call in experiment [17], in experiment [5], in experiment [6], in experiment [7], in [10] and in experiment [12] was inactive. For the same compound, the result in experiment [14] and in experiment [15] was inactive.
Consider `C#C[C@]1(O)CC[C@H]2[C@@H]3CCC4=CC(=O)CC[C@@H]4[C@H]3CC[C@@]21C`, for which the Potency result in [18], in [3], in experiment [4] and in experiment [16] was “inactive” throughout. The result in [17], in experiment [5], in [6], in experiment [7], in experiment [8] and in experiment [9] was inactive. The compound was classed as inactive in experiment [10], in experiment [11], in experiment [12], in experiment [13], in experiment [14] and in experiment [15].
